Measurements: the supplement of paper PMC10981050
“And” between values parts separate entries of the source, which are not always exact repeats. Equal values may be shown once.

Assays:
Experiment in all cases: cell viability relative to vehicle control; higher = less cytotoxic
Settings in all cases: 10 µM
K562 = system: K562
Method in brief: (§1)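 CRISPR-edited mutant clones and isogenic wild-type clones from four leukaemia lines were screened against Selleck bioactive, kinase and epigenetic probe libraries, with identity-inconsistent compounds excluded. Each compound was acoustically dispensed at a single 10 µM dose into 384-well plates holding 2000 cells in 50 µL medium per well. After 48 h the supernatant was removed and CellTiter-Glo luminescence was read. Viability was expressed as percent of the on-plate vehicle control and analysed in Genedata Screener.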

MARIMO = system: MARIMO
Method in brief: as §1

MOLM14 = system: MOLM14
Method in brief: as §1

OCI-AML2 = system: OCI-AML2
Method in brief: as §1

Row | SMILES | cell viability (K562; SRSF2 genotype: SRSF2 P95H/wt) | cell viability (K562; SRSF2 genotype: SRSF2 wt/wt) | cell viability (MARIMO; SRSF2 genotype: SRSF2 P95H/wt) | cell viability (MARIMO; SRSF2 genotype: SRSF2 wt/wt) | cell viability (MOLM14; SRSF2 genotype: SRSF2 P95H/wt) | cell viability (MOLM14; SRSF2 genotype: SRSF2 wt/wt) | cell viability (OCI-AML2; SRSF2 genotype: P95H/wt) | cell viability (OCI-AML2; SRSF2 genotype: wt/wt)
1 | CC(C)Oc1ccc(-c2cnc3c(-c4ccnc5ccccc45)cnn3c2)cc1 | 86.4% and 88.6% | 84.7% | 86.1% | 98% | 84.6% | 90.4% | 82.2% | 78.1%
2 | O=C(Nc1ccc(Cl)cc1)C1CCCN(C(=O)c2cccc(-c3ccco3)c2)C1 (stereo not drawn) | 67.5% and 80.2% | 71.6% | 52.6% | 39.4% | 64.4% | 77.1% | 29% | 43%
3 | COc1ncc(-c2ccc3nccc(-c4ccnnc4)c3c2)cc1NS(=O)(=O)c1ccc(F)cc1F | 31.8% and 30.2% | 34.8% | 26.4% | 24.1% | 1.48% | 11.9% | 0.26% | 1.55%
4 | COc1ccc(NC(=O)c2ccc(C(=N)N(C)C)cc2)c(C(=O)Nc2ccc(Cl)cn2)c1 [Betrixaban] | 89.2% and 82.7% | 86.6% | 82.8% | 90.1% | 95.6% | 96.2% | 85.8% | 74.6%
5 | CNC(=O)c1cc(Oc2ccc3nc(N[C@@H]4CCCC[C@H]4O)sc3c2)ccn1 | 87.4% and 93.2% | 89.4% | 100% | 99.1% | 89.2% | 99.5% | 90% | 83.2%
6 | CC(C(=O)O)c1cccc(Oc2ccccc2)c1 (stereo not drawn) [Fenoprofen calcium hydrate] | 95.1% and 104% | 99.4% | 103% | 101% | 95.1% | 102% | 106% | 103%
7 | CCC(CC)(NC(=O)C(C)C)C(=O)N[C@@H](CCCN=C(N)N)C(=O)NC1(C(=O)NC(c2ccc(F)cc2)c2ccc(F)cc2)CCCC1 | 98.6% and 103% | 106% | 93.8% | 98.3% | 93.4% | 99.3% | 97.9% | 108%
8 | N#Cc1ccc(C(c2ccc(C#N)cc2)n2cncn2)cc1 [Letrozole] | 95.7% and 97.2% | 91.9% | 91.9% | 94% | 96.8% | 92.3% | 87.5% | 90.1%
9 | C/C=C(/C)C(=O)OC(=O)/C(C)=C\C [Angelic anhydride] | 98.7% and 106% | 113% | 101% | 101% | 103% | 107% | 102% | 100%
10 | COc1ccc(C2=NC(c3ccc(Cl)cc3)C(c3ccc(Cl)cc3)N2C(=O)N2CCNC(=O)C2)c(OC(C)C)c1 (stereo not drawn) [Nutlin-3b] | 90.3% and 93.2% | 89.3% | 87.5% | 97.1% | 77.2% | 86.7% | 84.5% | 89.8%
11 | Nc1cc(F)ccc1NC(=O)/C=C/c1cnn(C/C=C/c2ccccc2)c1 | 89.5% and 93.8% | 83.6% | 77.8% | 100% | 90.5% | 94.2% | 104% | 87.4%
